High-throughput results (PubChem)
SARS PLpro yeast: SARS-CoV PLP inhibition in yeast. 330,000 tested, 0.19% active. Potency, µM (top dose mostly 32.9 µM), for the others: at the highest dose activity, positive = growth rescue, hits mostly activators. AID 485353. S. cerevisiae expressing SARS-CoV PLpro, growth rescue; calls by dose curve; note: 0% is about no effect; nearly all actives have a fitted effect of over 55% in size
Sm TGR block: inhibitors of Schistosoma mansoni thioredoxin glutathione reductase; purified TGR, DTNB reduction, TNB absorbance 405 nm; Potency, µM (series often up to 114 µM), for the others: at the top dose activity change, negative = inhibition, usual class: inhibitors; 360,000 tested, 3% active; AID 485364; active = well fitted inhibition curve with a large enough effect; inconclusive = small, poorly fitted or top-dose-only effect; inactive = no such curve, though single readings can be large or run the other way; note: % is set by controls: 0 for no effect and ±100 for the full control effect; nearly all actives have a fitted effect of over 60% in size
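First, TGR (20 nM dispensed) and NADPH were mixed with compound. Second, a 15 min room-temperature incubation followed. Third, further NADPH and then DTNB were added to start the reaction. Finally, TNB absorbance was monitored kinetically.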
* = called active by the depositor; ? = inconclusive; / = no result given. Rows were chosen to be rich in hits. Some 3% of all compounds tested hit in one or more screens of this group. Potency is the fitted concentration of half-maximal effect.

SMILES	SARS PLpro yeast	Sm TGR block
Cc1ccc(S(=O)(=O)N(CC(=O)NCc2ccco2)Cc2ccc(F)cc2)cc1	0%	40µM*
Cc1noc(-c2ccc(N3CCCCC3)c([N+](=O)[O-])c2)n1	/	-4%
Cc1cc(C)c2nc(N(Cc3cccnc3)C(=O)CCS(=O)(=O)c3ccccc3)sc2c1	/	-29%
COc1cccc(NC(=O)CN(C)C(=O)c2cc(-c3ccco3)nc3ccccc23)c1	-3%	?
O=S(=O)(c1ccc2ccccc2c1)N1CCCCC1	-4%	-2%
CCC(Sc1ncnc2sc3c(c12)CCCC3)C(=O)OCC(C)C (centres undefined)	/	1%
CCC(C)S(=O)(=O)c1oc(-c2ccc(F)cc2)nc1S(=O)(=O)c1ccc(F)cc1 (centres undefined)	/	5.6µM*
Cc1cccc(-n2c(/C=C/c3ccc([N+](=O)[O-])o3)nc3ccccc3c2=O)c1	-100%	?
COc1ccc(C)cc1NC(=O)COC(=O)c1ccc([N+](=O)[O-])o1	-19%	0%
O=C(NCCNc1ccc([N+](=O)[O-])cc1)c1cccc(Br)c1	-10%	0%
Cn1c(=O)n(C)c2cc(NS(=O)(=O)c3ccc(C(C)(C)C)cc3)c(NCc3ccccc3)cc21	/	-6%
CC(C)CSc1oc(-c2ccco2)nc1S(=O)(=O)c1ccccc1	-7%	45µM*
CCc1ccc(NC(=O)CCS(=O)(=O)c2ccc3c(c2)n(C)c(=O)c(=O)n3C)cc1	/	-7%
CCCn1cnc2c(c1=O)c1nc3ccccc3nc1n2CCC1=CCCCC1	2%	-3%
O=S(=O)(NC1CCCCCCC1)OCC(Cl)(Cl)Cl	-6%	-24%
CCc1c(C)sc2c1CCN(C(=O)Nc1ccc(F)c(Cl)c1)C2c1ccc(F)cc1 (centres undefined)	/	-2%
C#CCOc1ccc(Br)cc1C(c1c(C)[nH][nH]c1=O)c1c(C)[nH][nH]c1=O	0%	45µM*
CN(C)S(=O)(=O)c1cccc(NC(=S)Nc2ccc(Cl)cc2Cl)c1	16%	8.9µM*
CSc1ccccc1OCc1cc(C(=O)N2CCSCC2)no1	17%	0%
O=C(OCc1nnc(-c2ccccc2)o1)c1ccc(Cl)cc1	-2%	/
O=C(CCNc1cc(Cl)cc(Cl)c1)c1cccs1	-27%	?
COc1ccccc1C(=O)Nc1ccccc1SCc1cc(=O)c2ccccc2[nH]1	/	2%
COC(=O)c1cc(NC(=O)c2nn(C)c3c2COc2ccccc2-3)cc(C(=O)OC)c1	/	2%
CCN(CC)S(=O)(=O)c1ccc(Cl)c(NC(=O)COC(=O)c2ccc([N+](=O)[O-])o2)c1	-3%	6.3µM*
Cn1c2cc(B(O)O)sc2c2cnn(Cc3ccc(F)cc3F)c(=O)c21	-2%	-20%
SMILES	SARS PLpro yeast	Sm TGR block
Cc1ccc(NC(=O)C2CCN(S(=O)(=O)c3c(C)noc3C)CC2)c(C)c1	/	5%
CCOc1ccc(C2C(C(=O)Nc3ccccc3)=C(C)Nc3nc(-c4ccccc4Cl)nn32)cc1OC (centres undefined)	/	8%
CN(C)c1ccc(C(=O)/C=C/c2ccco2)cc1	-38%	45µM*
COc1cccc(CNC(=O)CN(c2ccc(C)cc2)S(=O)(=O)N(C)C)c1OC	/	2%
CCCn1c(=O)c2sccc2n2c(CCCC(=O)NC3CCCCC3)nnc12	/	5%
CCOc1ccccc1C1CC(=O)Oc2c1c(=O)n(C)c1ccccc21 (centres undefined)	/	9%
Cc1nc(N)c(C#N)c(-c2ccc3c(c2)OCO3)c1C	-1%	6%
COc1cc2cc(CN(Cc3nnnn3Cc3ccco3)C3CCCCC3)c(=O)[nH]c2cc1OC	4%	13µM*
O=C(CS(=O)(=O)c1ccc(Cl)cc1)Nc1nc2ccc(Br)cc2s1	/	0%
Cc1ccc(NCCC(=O)c2cccc([N+](=O)[O-])c2)cc1	-29%	0.4µM*
COCCNC(=O)CCn1c(=O)c2cc(OC)c(OC)cc2n(CC(=O)Nc2ccc(Cl)cc2F)c1=O	/	-6%
COC(=O)c1c(-c2ccc(Cl)cc2)noc1N1CCN(c2ccc(OC)cc2)CC1	/	1%
O=C(NCC1CCN(Cc2ccc(F)cc2)CC1)c1cc2ccc3cccnc3c2[nH]1	/	3%
Cc1ccc(C)c(NC2=NCC(=O)N2C2CCCCC2)c1	4%	-3%
CCOc1ccc(NC(=O)N2CCOc3ccccc32)cc1	/	-3%
O=C(/C=C/c1ccco1)NC1=NCCS1	-3%	45µM*
CCN(C(=O)c1coc(=O)c(Br)c1)c1ccc2c(c1)OCO2	-6%	45µM*
CCN(CC)c1ccc(-n2nc3cc(C)c(NC(=O)c4ccccc4F)cc3n2)cc1	/	0%
COc1cccc(NC(=O)C2C3C=CC(O3)C2C(=O)NCc2cccnc2)c1 (centres undefined)	-12%	50µM*
Cc1cccc(NC(=O)c2ccc3nc(CCc4ccccc4)oc3c2)c1C	/	-4%
C=CCc1cc(C=C2C(=O)N(C)C(=O)N(C)C2=O)cc(OCC)c1OCc1ccccc1	9%	32µM*
CCOC(=O)c1ccc(S(=O)(=O)N2CCN(Cc3cc4c(cc3O)OCO4)CC2)cc1	2%	0.35µM*
CSc1ccccc1OCc1cc(C(=O)N(C)Cc2ccc(C)o2)no1	-10%	7.9µM*
